# Measured values published in PubChem BioAssay AID2132 (NMMLSC, 2009).
# Unmarked numbers belong to inactive results. Calls of active or inactive are those of the source.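 How the source made its calls: active means inhibition above 20%; inactive means the rest.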 Peptide text beside a SMILES is read from it. * marks the point of attachment. Cbz = O=C(OCc1ccccc1)*
# Test: yeast 26S proteasome protease site inhibitors – biochemical, fluorogenic peptides, secondary, counter-screen for 26S proteasome disassembly project (AID 2132)
# Details: fluorogenic peptide cleavage rate, with Ac-nLPnLD-amc, at 100 µM, hits give high values
row,Compound,inhibition
1,CC(C)C[C@@H](C=O)NC(=O)[C@H](CC(C)C)NC(=O)[C@H](CC(C)C)NC(=O)OCc1ccccc1 (Cbz-Leu-Leu-Leu-aldehyde),27% (active)
2,CC(=O)N1C(=O)C(=C2C=C(C)OC(C)=C2)c2ccccc21,20%
